40 compounds from ChEMBL document CHEMBL3988442, “University of Dundee, Small-Polar-MMV Screening Library” (2021) can be followed below.

The target in the experiment is AMP-activated protein kinase, AMPK (Homo sapiens) (UniProt P54646+O43741+P54619+Q9UGJ0+Q9Y478+Q13131+Q9UGI9). The experiment can be described thus: AMP-dependent Kinase enzyme assay. An in vitro enzyme assay that detects ADP turnover that is directly proportional to AMPK activity. This uses naive AMPK that is activated during the assay with MK-8722. It counts as functional. The conditions noted are these: 30 µM. On the set-up: scale not given: direction of the effect not stated beside the values.
`CCS(=O)(=O)NCc1nc(C)cc(N2CCCCC2)n1`: the Percent Effect came to 0.829%.

As to `c1ccc(Cc2noc(-c3ccc(NCC4CCCCO4)nc3)n2)cc1` (stereo not given), the Percent Effect was found to be 3.99%.

Take `Cc1sc(C(=O)N(C)S(C)(=O)=O)cc1-c1ccc(F)cc1`: the Percent Effect was -2.1%.

Take `O=C(CC1COCCN1)N1CCC(N2CCc3ccccc3C2)CC1` (stereo not given): the Percent Effect is -4.72%.

For `Cc1ccc(N2CCCN(C(=O)CCCn3ccnc3C)CC2)nn1`, the Percent Effect was -0.453%.

On to `O=C(NC1CCCN(Cc2c(F)cccc2F)C1)c1cc[nH]n1` (stereo not given), for which the Percent Effect was -4.83%.

Take `CCCC(=O)Nc1cccc([C@H]2C[C@@H](NC(C)=O)CCO2)c1`: the Percent Effect was determined as 13.7%.

As to `CC(C)c1ccc(CC(=O)N2CCCC3(CN(C)C(=O)O3)C2)cc1` (stereo not given), the Percent Effect amounted to 15%.

For the compound `NC(=O)CN1C[C@@H](c2ccccc2F)[C@@]2(CCCCC(=O)N2)C1`, the Percent Effect turned out to be 15.1%.

In the case of `CN(Cc1cc(Br)cs1)Cc1nnsc1Cl`, the Percent Effect came to 15.7%.

`CS(=O)(=O)NC1CCN(Cc2coc(-c3ccccc3)n2)CC1`: the Percent Effect was 0.161%.

With `O=C(COc1ccc(Cl)cc1)NCc1nncn1C1CC1`, the Percent Effect is -8.68%.

As for `COc1ccc2nc(CNC(=O)C3CC4(CCNCC4)CN3C)[nH]c2c1` (stereo not given), the Percent Effect was -3.99%.

Regarding `Cc1ccc(C(=O)NC2CCCN(S(C)(=O)=O)C2)c(=O)[nH]1` (stereo not given), the Percent Effect is -0.668%.

For `CCCOc1cc(CNC(=O)Nc2ccc(C)cc2)ccn1`, the Percent Effect is 1.3%.

In the case of `CN(C(=O)c1ccncc1)c1nnc(C2CCOC2)s1` (stereo not given), the Percent Effect turned out to be 12.1%.

On to `COC(=O)c1ccc(Cn2cccc(C(F)(F)F)c2=O)s1`, for which the Percent Effect was 3.31%.

Take `Cn1cnnc1C1CCN(c2nc3ccccc3o2)CC1`: the Percent Effect turned out to be 1.68%.

As to `Cn1cncc1C(=O)N1CCCC(c2ccn[nH]2)C1` (stereo not given), the Percent Effect is -5.31%.

Regarding `CN(CCCC1CCCO1)C(=O)c1cccc(C#N)c1` (stereo not given), the Percent Effect was 10.9%.

`CC(C)(C)NC(=O)CNc1ncc(Br)cn1`: the Percent Effect was found to be 7.93%.

As to `COc1ccccc1CN(Cc1nc(CC(C)C)no1)C1CC1`, the Percent Effect was determined as 14.9%.

Turning to `Cc1c(CN2CCCCC2)c(O)n(CCO)c(=O)c1C#N`, the Percent Effect was -415%.

Consider `Cc1cc(=O)n2nc(Oc3cc(Cl)cc(Cl)c3)sc2n1`, for which the Percent Effect is -4.19%.

As to `c1cc(N2CCC(CN3CCOCC3)CC2)c2sccc2n1`, the Percent Effect stood at 2.28%.

Regarding `CCSCc1cccc(NCc2cccnc2)c1`, the Percent Effect stood at 5.73%.

Turning to `Cn1ncc2c(N[C@@H]3C[C@@H]4CC[C@H]3C4)nc(-c3ccncc3)nc21`, the Percent Effect was found to be 12.7%.

Regarding `CC(C)c1cc(C(=O)N[C@@H]2CC[C@@H](Oc3ccccc3)[C@@H]2O)on1`, the Percent Effect came out at 16.6%.

On to `CCc1cc(=O)[nH]c(-c2ccc(NC(C)CN3CCOCC3)nc2)n1` (stereo not given), for which the Percent Effect is -2.92%.

For `Cc1ccccc1C(=O)NC(C)CN1CCOC1=O` (stereo not given), the Percent Effect is 14.9%.

As for `CCC(C(=O)NC1(COC)CCCC1)n1cccn1` (stereo not given), the Percent Effect was -12%.

For `CN(C(=O)c1ccccc1N(C)S(C)(=O)=O)c1ccc(C(C)(C)C)cc1`, the Percent Effect was 6.59%.

Consider `O=C1CCC(=O)N1CCn1nnc(-c2cccc(Cl)c2)n1`, for which the Percent Effect is -7.61%.

In the case of `CS(=O)(=O)c1ccc(Cl)c(NC(=O)NCCC2=CCCCC2)c1`, the Percent Effect is 3.49%.

On to `CCc1cc(NCCCc2nc(C)no2)nc(-c2ccncc2)n1`, for which the Percent Effect is -1.39%.

As to `O=C(NCCn1ccnc1)C1COCC(=O)N1Cc1ccccc1` (stereo not given), the Percent Effect turned out to be 5.07%.

As to `Cc1ccc(C)c(CC(=O)NC2CCS(=O)(=O)CC2)c1`, the Percent Effect is -4.86%.

Take `Cc1noc(C)c1CCCNC(=O)Nc1ccc2c(c1)COC2`: the Percent Effect came to 16.7%.

Turning to `COc1ccc(CCCC(=O)N2CCCC(n3cncn3)C2)cc1` (stereo not given), the Percent Effect stood at 4.51%.

Take `Cc1ccc(Br)cc1C(=O)Nc1cc(C(N)=O)n(C)c1`: the Percent Effect stood at 0.519%.
